Measured values as given in the supplement of paper PMC7411054.
Where a name gives a salt, the structure may show the parent alone.

Assays:
Conditions in all cases: treatment time: 24 h
[1] = tested on: A549-GM130-SQSTM1; assay: lowest phenotypically active concentration; higher = less potent
Procedure, shortened: (§1)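 Each of fifteen gene-edited A549, HepG2 and WPMY1 reporter lines, marked with BFP for segmentation and GFP and RFP/FusionRed, was treated in four wells at 0.3, 1, 3 or 9 µM for 24 h prior to live imaging. Normalisation of per-well live-cell features used solvent control wells. Deviation needed ≥3 of 4 wells beyond the 95th percentile of control Euclidean distances, and reproducibility needed a median replicate Pearson correlation above the 95th percentile of non-replicates. Both were required for phenotypic activity.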

[2] = tested on: A549-ACTB-RAB5A; assay: phenotypically active (imaging signature differs from DMSO and reproducible) at any of 0.3-9 uM (binary (1 = active, 0 = inactive)); higher = active
Procedure, shortened: as §1

[3] = tested on: A549-CANX-COX4; assay: as above
Procedure, shortened: as §1

[4] = tested on: A549-GM130-SQSTM1; assay: as above
Procedure, shortened: as §1

[5] = tested on: A549-TP53BP1-CLTA; assay: as above
Procedure, shortened: as §1

[6] = tested on: A549-TUBA1B-RELA; assay: as above
Procedure, shortened: as §1

[7] = tested on: HepG2-ACTB-RAB5A; assay: as above
Procedure, shortened: as §1

[8] = tested on: HepG2-CANX-COX4; assay: as above
Procedure, shortened: as §1

[9] = tested on: HepG2-GM130-SQSTM1; assay: as above
Procedure, shortened: as §1

[10] = tested on: HepG2-TP53BP1-CLTA; assay: as above
Procedure, shortened: as §1

[11] = tested on: HepG2-TUBA1B-RELA; assay: as above
Procedure, shortened: as §1

[12] = tested on: WPMY1-ACTB-RAB5A; assay: as above
Procedure, shortened: as §1

[13] = tested on: WPMY1-CANX-COX4; assay: as above
Procedure, shortened: as §1

[14] = tested on: WPMY1-GM130-SQSTM1; assay: as above
Procedure, shortened: as §1

[15] = tested on: WPMY1-TP53BP1-CLTA; assay: as above
Procedure, shortened: as §1

[16] = tested on: WPMY1-TUBA1B-RELA; assay: as above
Procedure, shortened: as §1

[17] = tested on: A549-ACTB-RAB5A; assay: lowest phenotypically active concentration; higher = less potent
Procedure, shortened: as §1

[18] = tested on: WPMY1-CANX-COX4; assay: as above
Procedure, shortened: as §1

[19] = tested on: WPMY1-GM130-SQSTM1; assay: as above
Procedure, shortened: as §1

[20] = tested on: HepG2-ACTB-RAB5A; assay: as above
Procedure, shortened: as §1

| Structure (SMILES) | lowest phenotypically active concentration [1] | phenotypically active [2] | phenotypically active [3] | phenotypically active [4] | phenotypically active [5] | phenotypically active [6] | phenotypically active [7] | phenotypically active [8] | phenotypically active [9] | phenotypically active [10] | phenotypically active [11] | phenotypically active [12] | phenotypically active [13] | phenotypically active [14] | phenotypically active [15] | phenotypically active [16] | lowest phenotypically active concentration [17] | lowest phenotypically active concentration [18] | lowest phenotypically active concentration [19] | lowest phenotypically active concentration [20] |
| --- | --- | --- | --- | --- | --- | --- | --- | --- | --- | --- | --- | --- | --- | --- | --- | --- | --- | --- | --- | --- |
| CC(C)NC[C@H](O)COc1cccc2ccccc12 [(S)-(-)-Propranolol hydrochloride] | 9 µM | 0 (inactive) | 0 (inactive) | 1 (active) | 0 (inactive) | 0 (inactive) | 0 (inactive) | 0 (inactive) | 0 (inactive) | 0 (inactive) | 0 (inactive) | 0 (inactive) | 0 (inactive) | 0 (inactive) | 0 (inactive) | 0 (inactive) | – | – | – | – |
| CCOC(=O)N1CCC(=C2c3ccc(Cl)cc3CCc3cccnc32)CC1 [loratadine] | – | 1 (active) | 0 (inactive) | 0 (inactive) | 0 (inactive) | 0 (inactive) | 0 (inactive) | 1 (active) | 0 (inactive) | 0 (inactive) | 0 (inactive) | 0 (inactive) | 0 (inactive) | 0 (inactive) | 0 (inactive) | 0 (inactive) | 9 µM | – | – | – |
| CCCOc1ccn2c(C(C)=O)cc(-c3ccccc3S(C)(=O)=O)c2c1 | 9 µM | 0 (inactive) | 0 (inactive) | 1 (active) | 0 (inactive) | 0 (inactive) | 0 (inactive) | 0 (inactive) | 0 (inactive) | 0 (inactive) | 0 (inactive) | 0 (inactive) | 0 (inactive) | 0 (inactive) | 0 (inactive) | 0 (inactive) | – | – | – | – |
| N=C1NC(=O)/C(=C\c2ccc(O)cc2)S1 [Mirin] | – | 1 (active) | 0 (inactive) | 0 (inactive) | 0 (inactive) | 0 (inactive) | 0 (inactive) | 0 (inactive) | 0 (inactive) | 0 (inactive) | 0 (inactive) | 1 (active) | 0 (inactive) | 0 (inactive) | 0 (inactive) | 0 (inactive) | 9 µM | – | – | – |
| Cc1cccc(-c2n[nH]cc2-c2ccc(F)c(-c3cnn(CCO)c3)c2)n1 | – | 1 (active) | 0 (inactive) | 0 (inactive) | 0 (inactive) | 0 (inactive) | 0 (inactive) | 1 (active) | 0 (inactive) | 1 (active) | 0 (inactive) | 1 (active) | 1 (active) | 1 (active) | 1 (active) | 1 (active) | 9 µM | 9 µM | 9 µM | – |
| O=C1NCCCc2c1oc1ccc(O)cc21 | – | 1 (active) | 0 (inactive) | 0 (inactive) | 0 (inactive) | 0 (inactive) | 0 (inactive) | 1 (active) | 0 (inactive) | 0 (inactive) | 1 (active) | 1 (active) | 0 (inactive) | 1 (active) | 0 (inactive) | 1 (active) | 9 µM | – | 9 µM | – |
| CCOC(=O)C1=C[C@]2(CC)CCCN3CCc4c(n1c1ccccc41)[C@@H]32 [Vinpocetine] | – | 1 (active) | 0 (inactive) | 0 (inactive) | 0 (inactive) | 0 (inactive) | 1 (active) | 0 (inactive) | 0 (inactive) | 0 (inactive) | 0 (inactive) | 0 (inactive) | 0 (inactive) | 1 (active) | 0 (inactive) | 0 (inactive) | 9 µM | – | 9 µM | 9 µM |
| CC[C@H](Nc1ncnc2[nH]cnc12)c1nc2cccc(F)c2c(=O)n1-c1ccccc1 [idelalisib] | – | 1 (active) | 0 (inactive) | 0 (inactive) | 0 (inactive) | 0 (inactive) | 0 (inactive) | 0 (inactive) | 0 (inactive) | 0 (inactive) | 0 (inactive) | 1 (active) | 0 (inactive) | 0 (inactive) | 0 (inactive) | 0 (inactive) | 9 µM | – | – | – |
| O=C(O/N=C1\c2ccccc2-c2nc3ccccc3nc21)c1ccco1 | – | 1 (active) | 0 (inactive) | 0 (inactive) | 0 (inactive) | 0 (inactive) | 0 (inactive) | 0 (inactive) | 0 (inactive) | 0 (inactive) | 0 (inactive) | 1 (active) | 1 (active) | 0 (inactive) | 1 (active) | 1 (active) | 9 µM | 9 µM | – | – |
| O=C(COc1cccc2c(=O)[nH]ccc12)c1ccccc1 | 9 µM | 0 (inactive) | 0 (inactive) | 1 (active) | 0 (inactive) | 0 (inactive) | 0 (inactive) | 0 (inactive) | 0 (inactive) | 0 (inactive) | 0 (inactive) | 0 (inactive) | 0 (inactive) | 0 (inactive) | 0 (inactive) | 0 (inactive) | – | – | – | – |
| Cc1cc2sc(NC(=O)Cc3ccccc3)nc2cc1Cl | 3 µM | 0 (inactive) | 0 (inactive) | 1 (active) | 0 (inactive) | 1 (active) | 0 (inactive) | 0 (inactive) | 0 (inactive) | 0 (inactive) | 0 (inactive) | 0 (inactive) | 0 (inactive) | 0 (inactive) | 0 (inactive) | 0 (inactive) | – | – | – | – |
| CC(=O)S[C@@H]1CC2=CC(=O)CC[C@]2(C)[C@H]2CC[C@@]3(C)[C@@H](CC[C@@]34CCC(=O)O4)[C@H]12 [spironolactone] | – | 1 (active) | 0 (inactive) | 0 (inactive) | 0 (inactive) | 0 (inactive) | 0 (inactive) | 0 (inactive) | 0 (inactive) | 0 (inactive) | 0 (inactive) | 0 (inactive) | 0 (inactive) | 1 (active) | 0 (inactive) | 0 (inactive) | 9 µM | – | 9 µM | – |
| CC(=O)C1=C(O)[C@]2(C)C(=CC1=O)Oc1c(C(C)=O)c(O)c(C)c(O)c12 [(+)-Usnic acid] | 9 µM | 0 (inactive) | 0 (inactive) | 1 (active) | 0 (inactive) | 0 (inactive) | 0 (inactive) | 0 (inactive) | 0 (inactive) | 0 (inactive) | 0 (inactive) | 0 (inactive) | 0 (inactive) | 0 (inactive) | 0 (inactive) | 0 (inactive) | – | – | – | – |
| COc1ccc(-n2c(SCCCN3C(=O)c4cccc5cccc(c45)C3=O)nnc2-c2ccncc2)cc1 | 3 µM | 0 (inactive) | 0 (inactive) | 1 (active) | 0 (inactive) | 1 (active) | 0 (inactive) | 0 (inactive) | 0 (inactive) | 0 (inactive) | 0 (inactive) | 0 (inactive) | 0 (inactive) | 0 (inactive) | 0 (inactive) | 0 (inactive) | – | – | – | – |
| C=C1CC[C@H](O)C/C1=C\C=C1\CCC[C@]2(C)[C@@H]([C@H](C)/C=C/[C@H](C)C(C)C)CC[C@@H]12 [Calciferol] | 9 µM | 0 (inactive) | 0 (inactive) | 1 (active) | 0 (inactive) | 0 (inactive) | 0 (inactive) | 0 (inactive) | 0 (inactive) | 0 (inactive) | 0 (inactive) | 0 (inactive) | 0 (inactive) | 0 (inactive) | 0 (inactive) | 0 (inactive) | – | – | – | – |
| Cn1cc(-c2ccc3nnc(Sc4ccc5ncccc5c4)n3n2)cn1 | – | 0 (inactive) | 1 (active) | 0 (inactive) | 1 (active) | 0 (inactive) | 1 (active) | 0 (inactive) | 0 (inactive) | 0 (inactive) | 0 (inactive) | 0 (inactive) | 0 (inactive) | 1 (active) | 0 (inactive) | 0 (inactive) | – | – | 1 µM | 1 µM |
| COc1ccc(CCc2nc3c(C)c(-c4c(C)noc4C)c(C)cc3n2CCN2CCOCC2)cc1 | 9 µM | 0 (inactive) | 0 (inactive) | 1 (active) | 0 (inactive) | 0 (inactive) | 0 (inactive) | 0 (inactive) | 0 (inactive) | 0 (inactive) | 0 (inactive) | 0 (inactive) | 0 (inactive) | 0 (inactive) | 0 (inactive) | 0 (inactive) | – | – | – | – |
| Cc1nc2sccn2c(=O)c1CCN1CCC(=C(c2ccc(F)cc2)c2ccc(F)cc2)CC1 [Ritanserin] | – | 1 (active) | 0 (inactive) | 0 (inactive) | 0 (inactive) | 0 (inactive) | 0 (inactive) | 0 (inactive) | 1 (active) | 0 (inactive) | 1 (active) | 0 (inactive) | 0 (inactive) | 1 (active) | 0 (inactive) | 0 (inactive) | 9 µM | – | 9 µM | – |
| Cc1c[nH]c2ncnc(-c3ccc(NC(=O)N(CCO)c4ccccc4)cc3)c12 | – | 1 (active) | 0 (inactive) | 0 (inactive) | 0 (inactive) | 0 (inactive) | 0 (inactive) | 0 (inactive) | 0 (inactive) | 0 (inactive) | 0 (inactive) | 0 (inactive) | 0 (inactive) | 0 (inactive) | 0 (inactive) | 1 (active) | 9 µM | – | – | – |
| C[C@@H]1CCN(C(=O)CC#N)C[C@@H]1N(C)c1ncnc2[nH]ccc12 | – | 1 (active) | 0 (inactive) | 0 (inactive) | 0 (inactive) | 0 (inactive) | 0 (inactive) | 1 (active) | 1 (active) | 1 (active) | 0 (inactive) | 0 (inactive) | 0 (inactive) | 0 (inactive) | 0 (inactive) | 0 (inactive) | 9 µM | – | – | – |
| CC(C)c1ccc(-c2cc(=O)c3ccccc3o2)cc1 | – | 1 (active) | 0 (inactive) | 0 (inactive) | 0 (inactive) | 0 (inactive) | 0 (inactive) | 0 (inactive) | 0 (inactive) | 0 (inactive) | 0 (inactive) | 0 (inactive) | 0 (inactive) | 1 (active) | 0 (inactive) | 0 (inactive) | 9 µM | – | 3 µM | – |
